TDP1 cell noCPT – qHTS for Inhibitors of human tyrosyl-DNA phosphodiesterase 1 (TDP1): qHTS in cells in absence of CPT; DT40 Tdp1-/- hTDP1 cells, no CPT, ATP luminescence, 48 h; Potency, µM (highest dose often 46.2 µM), for inactives: at the top dose activity change, negative = growth inhibition, usual class: inhibitors; actives 15% (n = 420,000); AID 686978, 2013; note: potency is the fitted concentration of half-maximal effect; nearly all actives have a fitted effect of over 55% in size
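Stably hTDP1-transfected Tdp1-null chicken DT40 cells were treated with library compounds minus camptothecin and grown for at least 48 hr at 37 °C, after which cellular ATP was quantified by luminescence.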
RORgamma inh – inhibitors of mouse ROR gamma transcriptional activity; P51450; Drosophila S2 Gal4-RORgamma UAS-luciferase reporter, 20 h; Potency, µM (titrated, usually from 53.6 µM), for inactives: at the highest dose activity change, negative = inhibition, actives largely listed as inhibitors; actives 5.4% (n = 310,000); note: potency is the fitted concentration of half-maximal effect; nearly all actives have a fitted effect of over 60% in size
Target sequence (P51450 whole entry, looked up, the tested form may be a part): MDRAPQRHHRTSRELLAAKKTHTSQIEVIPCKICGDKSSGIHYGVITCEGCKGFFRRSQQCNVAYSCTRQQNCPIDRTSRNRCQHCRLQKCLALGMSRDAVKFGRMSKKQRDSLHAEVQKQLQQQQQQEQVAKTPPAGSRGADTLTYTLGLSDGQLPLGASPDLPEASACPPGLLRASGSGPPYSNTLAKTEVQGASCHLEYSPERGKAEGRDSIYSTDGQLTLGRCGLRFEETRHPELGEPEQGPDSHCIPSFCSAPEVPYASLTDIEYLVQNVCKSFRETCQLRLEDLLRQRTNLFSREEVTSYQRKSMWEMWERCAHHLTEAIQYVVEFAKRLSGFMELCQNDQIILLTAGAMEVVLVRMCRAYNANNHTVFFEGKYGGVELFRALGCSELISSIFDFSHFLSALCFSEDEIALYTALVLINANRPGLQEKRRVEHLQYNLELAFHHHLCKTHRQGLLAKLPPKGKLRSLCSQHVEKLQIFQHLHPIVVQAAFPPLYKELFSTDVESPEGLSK
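Schneider cells (Drosophila), stable Gal4 DBD–ROR gamma + UAS-luc; 1 hr cmpd preincubation; Cu2+ induction 700 uM final; 20 hr ambient; luminescence.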
VP16 counter – counter-screen for ROR gamma inhibitors: Gal4-VP16 reporter; AID 2546; Potency, µM (doses to about 53.6 µM), without a hit: top-dose activity, negative = inhibition, actives largely listed as inhibitors; Drosophila S2 Gal4-VP16 UAS-luciferase, luminescence, 20 h; actives 3.5% (n = 310,000);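 note: Gal4-VP16 expression switched on by copper sulfate through the metallothionein promoter; potency is the fitted concentration of half-maximal effect; nearly all actives have a fitted effect of over 50% in size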
IL1B secr inh – inhibitors of inflammasome signaling (IL-1 beta secretion). THP-1 LPS/ATP IL-1B secretion, AlphaLISA, 16 h; hits give low values. activity change, % at 57.5 µM. actives 4.7% (n = 360,000). AID 743279; in the data active = activity change below about -50%; inconclusive = mostly about -30% to -49%
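THP-1 cells pretreated 1 hr with compounds (up to 57.5 uM final), then stimulated with LPS (250 ng/mL final) plus ATP (1.25 mM final); secreted IL-1B measured by AlphaLISA after 16 hr, decreased signal indicating inhibition.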
TDP1 cell CPT – DT40-hTDP1 cell growth loss with CPT. chicken DT40 Tdp1-/-;hTDP1 cells + 20 nM CPT, ATP luminescence, 48 h. Potency, µM (titrated, usually from 46.2 µM), for inactives: top-dose activity change, negative = growth inhibition, actives largely listed as inhibitors. actives 12% (n = 420,000). AID 686979; note: potency is the fitted concentration of half-maximal effect; nearly all actives have a fitted effect of over 55% in size
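Chicken DT40 Tdp1-/- cells stably complemented with human TDP1 were seeded at 400 cells/well in medium containing 20 nM camptothecin, exposed to pin-transferred compounds, and grown at 37 °C for at least 48 hr. Viability was read as ATP luminescence.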
LDHA block – inhibitors of human lactate dehydrogenase A; actives 0.15% (n = 480,000); P00338; activity change, % (values are at about 110 or 230 µM); purified LDHA, NADH/diaphorase-resazurin fluorescence; hits give low values; AID 1347041; in the data active = activity change below about -30%; inconclusive = mostly about -25% to -30%;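 note: plate controls were DMSO wells for no effect and wells without enzyme for full effect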
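Human LDH5 (2 nM) was incubated with 0.06 mM NADH and 0.2 mM pyruvate for 5 min at room temperature in Tris pH 7.4. Remaining NADH was coupled through diaphorase/resazurin, and resorufin fluorescence was read at 0 and 20 min.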
* = called active by the depositor; ? = inconclusive; / = not tested or not shown; ! = a repeat was not active. Shown are actives, neighbours in structure and some others; about 18% of the full set was active somewhere. Unless noted, calls come from the whole dose curve; as a rule, active = well fitted curve in the direction sought with a large enough effect; inconclusive = small, poorly fitted or top-dose-only effect, or another doubt; inactive = no such curve, though single readings can be large; an effect the other way counts as inactive or inconclusive. Unless noted, % is set by controls: 0 for no effect and ±100 for the full control effect.

SMILES	TDP1 cell noCPT	RORgamma inh	VP16 counter	IL1B secr inh	TDP1 cell CPT	LDHA block
CN(Cc1ccc(F)cc1)C(=O)NC1CCCC(C(F)(F)F)C1 (stereo unspecified)	/	/	/	/	/	-10
COc1ccc(NC(=O)CSc2ccc(NC(C)=O)cc2)cc1S(=O)(=O)N1CCCCC1	?	?	24%	-3	2%	-10
COCC1=C(C(=O)OC(C)OC(=O)OC(C)C)N2C(=O)[C@@H](NC(=O)/C(=N\OC)c3csc(N)n3)[C@H]2SC1 (stereo partly specified)	1.3µM*!	/	/	14	3.3µM*!	-11
COC(=O)CSC1=C(C#N)C(c2cccc(F)c2)CC(=O)N1 (stereo unspecified)	23µM*	-2%	-5%	53	?	-4
CCN(CC)S(=O)(=O)c1ccc(N2CCOCC2)c(NC(=O)c2cc(=O)[nH]c3ccccc23)c1	-4%	-14%	1%	6	-11%	-3
Cc1ccc(-n2c(N)c(-c3nc4ccccc4n3C)sc2=S)cc1	?	5µM*	?	21	?	5
O=C(CSCc1ccc(F)cc1)N1CCN(c2ccccc2F)CC1	26µM*	/	/	/	21µM*	-3
Cc1ccc(Cn2c(-c3ccccc3)nc3ccccc32)cc1	?	/	/	/	?	3
CCOC(=O)c1c(C)[nH]c(CCC(=O)NC(C)c2ccccc2)c1C (stereo unspecified)	18µM*	/	/	/	?	-4
COc1ccccc1C(=O)N1[C@@H](C(C)C)COc2cc(Br)ccc2S1(=O)=O	16µM*	/	/	18	?	0
COc1ccc(CNC(=O)c2scnc2C)cc1	/	/	/	/	/	5
c1ccc(-c2ccccc2OCCCN2CCCCCC2)cc1	?	-13%	-3%	?	?	-11
COC(=O)c1ccc(/C=C/c2c(-c3ccc(OC)cc3)oc3ccccc23)cc1	18µM*	32%	-18%	-6	18µM*	-2
CN(Cc1cccs1)C(=O)CSc1nc2ccsc2c(=O)n1C	/	/	/	/	/	10
C(=C\c1ccccc1)/CN1CCN(C(c2nnnn2-c2ccc3c(c2)OCCO3)C2CC2)CC1 (stereo unspecified)	15µM*	/	/	-21	23µM*	-2
COCc1nn2c(c1-c1ccccc1)NC(=O)CC2C(=O)Nc1ccc(F)c(F)c1 (stereo unspecified)	/	/	/	/	/	-7
O=C1COc2ccc(-c3csc(Nc4ccc(F)cc4)n3)cc2N1	/	/	/	/	/	-6
CCOC(=O)C1(CCOC)CCN(Cc2cccc(OCc3ccccc3)c2)CC1	16µM*	43%	13%	0	15µM*	-1
NC(=S)N/N=C/c1cccc(/C=N/NC(N)=S)c1	-24%	-23%	0%	-100*	-9%	-6
CCC(=O)N1N=C(c2cccs2)CC1c1ccco1 (stereo unspecified)	?	4%	17%	-13	-12%	-2
O=C(Nc1ccc(S(=O)(=O)NC2=NCCCCC2)cc1)c1cccs1	?	/	/	3	-25%	-10
Cc1ccc(NC(=O)CN(C)C(=O)Cc2ccc(Cl)c(Cl)c2)cc1	?	?	26%	-9	29µM*	-2
CCOC(=O)c1noc2ncn(Cc3nc(-c4cccc(OC)c4OC)oc3C)c(=O)c12	/	/	/	/	/	-14
COc1cccc2cc(C(=O)Nc3ccccc3C)/c(=N/O)oc12	16µM*	0%	1%	21	16µM*	14
CC(C)c1ccccc1NC(=O)CSc1ccccc1Cl	/	/	/	/	/	-1
SMILES	TDP1 cell noCPT	RORgamma inh	VP16 counter	IL1B secr inh	TDP1 cell CPT	LDHA block
O=C(O)CSc1c(Cl)cccc1Cl	/	/	/	/	/	3
CN1CCN(S(=O)(=O)c2ccc(N3CCN(C(c4ccccc4)c4ccccc4)CC3)nc2)CC1	16µM*	-2%	7%	19	?	-5
CC(C)Cn1c2c(c(O)c(C(=O)Nc3ncccc3O)c1=O)CCCC2	?	?	14µM*	21	?	7
Cc1cc(Cl)ccc1OC(C)C(=O)Nc1ccccc1N1CCOCC1 (stereo unspecified)	?	?	?	-58*	?	-1
CCn1c(SCc2nc(-c3ccc(Cl)cc3)no2)nnc1-c1ccco1	21µM*	?	6%	?	?	-5
CN(C)c1ccc(C(CNC(=O)c2ccccc2)N2CCc3ccccc32)cc1 (stereo unspecified)	15µM*	/	/	/	7.3µM*	-1
O=C(O)CCC(=O)c1cccs1	/	/	/	/	/	-14
c1ccc(Nc2c(-c3c[nH]c4ccccc34)nc3ccccn23)cc1	12µM*	/	/	/	15µM*	-1
COc1ccc(-c2nc3ccccc3n3c(-c4ccccc4)c4c(=O)n(C)c(=O)n(C)c4c23)cc1OC	?	/	/	/	-22%	-15
COc1ccc(/C=C(/C(=O)O)c2cccs2)cc1	/	/	/	/	/	-25
Cc1cccc(N(C)C(=O)c2coc(=O)c3ccccc23)c1	-20%	-10%	1%	17	-8%	-6
Cc1onc(-c2ccccc2)c1C(=O)N1CCN(c2ccc([N+](=O)[O-])cc2)CC1	21µM*	/	/	-2	?	-1
COc1ccc(Cc2nnc(NC(=O)c3c(-c4ccccc4)noc3C)s2)cc1OC	/	?	-22%	/	/	/
Cc1cnc(CNC(=O)c2ccc3oc(Cc4ccccc4)nc3c2)[nH]1	5%	-9%	6%	-21	2%	-6
O=C(CCC(=O)c1cccs1)NNC(=O)c1cccc(Cl)c1	23µM*	/	/	22	?	-14
COc1ccc(-c2cn3nc(N4CCC(C(=O)N5CCN(C)CC5)CC4)sc3n2)cc1	/	/	/	/	/	7
COc1ccccc1CC(=O)Nc1ccc2nc(N3CCC(C)CC3)cc(C)c2c1	?	/	/	/	-21%	-2
Cc1ccc(NC(=O)CSc2nc3ccccc3o2)cc1	/	/	/	/	/	-5
Clc1ccc(-c2csc(NNC3=NCCCCC3)n2)cc1	16µM*	5.6µM*	?	-77*	?	-8

Screening results (PubChem)
